TDP1 cell noCPT = qHTS for Inhibitors of human tyrosyl-DNA phosphodiesterase 1 (TDP1): qHTS in cells in absence of CPT; Potency, µM (series often up to 46.2 µM), for inactives: top-dose activity change, negative = growth inhibition, most hits filed as inhibitors; 15% of 420,000 active; DT40 Tdp1-/- hTDP1 cells, no CPT, ATP luminescence, 48 h; AID 686978, 2013; note: potency is the fitted concentration of half-maximal effect; nearly all actives have a fitted effect of over 55% in size
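Cells were dispensed at 400 per well, compounds added by pin tool, plates incubated ≥48 hr at 37 °C, then CellTiter-Glo added for 30 min at room temperature before luminescence reading. Line: DT40 Tdp1-/- complemented with hTDP1; camptothecin omitted.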
HT1080NT lethal = kills 2HG-producing HT-1080-NT fibrosarcoma cells. 1.6% of 360,000 active. HT-1080-NT fibrosarcoma viability, CellTiter-Glo ATP luminescence, 48 h. Potency, µM (highest dose often 46.1 µM), for the others: top-dose activity, negative = less viability, actives largely listed as cytotoxic;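 note: NT is the 2HG producing partner of a matched IDH1 knockdown line; potency is the fitted concentration of half-maximal effect; 0% = DMSO-treated cells and -100% = media-only wells without cells; nearly all actives have a fitted effect of over 55% in size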
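750 cells/well, RPMI + 5% FBS; 2 h settle, compound pin-transfer, 48 h at 37 degrees C. CellTiter-Glo 10 min RT, luminescence. Normalized to DMSO and media-only wells.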
ELG1 repair inh = ELG1-dependent DNA repair inhibition | 2.3% of 330,000 active | Potency, µM (highest dose often 46.1 µM), without a hit: at the highest dose activity change, negative = inhibition, usual class: inhibitors | HEK293T ELG1-luciferase reporter, luminescence, 16 h; DNA damage induced by 5-fluorouridine; note: potency is the fitted concentration of half-maximal effect; nearly all actives have a fitted effect of over 55% in size
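In this reporter screen, reduction of luminescence relative to DMSO vehicle indicated activity. Compounds and 5-fluorouridine were added together to 2,000 cells per well, incubated for 16 hr at 37 °C, then developed with ONE-Glo.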
HT1080 IDH1KD tx = toxicity to HT-1080 IDH1 knockdown cells (counter line); Potency, µM (titrated, usually from 46.1 µM), without a hit: top-dose activity, negative = toxicity, actives largely listed as cytotoxic; HT-1080 IDH1 knockdown viability, ATP luminescence, 48 h; 2% of 360,000 active;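 note: potency is the fitted concentration of half-maximal effect; 0% = DMSO wells and -100% = cell-free medium wells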
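% activity derives from luminescence (CellTiter-Glo), normalised to DMSO and no-cell wells. HT-1080-IDH1KD cells, 750/well, had 48 h compound exposure at 37 °C.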
IL1B secr inh = blocks inflammasome-driven IL-1 beta release | THP-1 LPS/ATP IL-1B secretion, AlphaLISA, 16 h; hits give low values | activity change, % at 57.5 µM | 4.7% of 360,000 active | AID 743279; in the data active = activity change below about -50%; inconclusive = mostly about -30% to -49%
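Secreted IL-1B measured by AlphaLISA bead assay after 16 h compound exposure of THP-1 cells; compounds (final up to 57.5 uM) added 1 h before LPS (250 ng/mL) and ATP (1.25 mM) stimulation; lower signal means less secretion.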
DT40 TDP1 CPT = DT40-hTDP1 cell growth loss with CPT; 12% of 420,000 active; Potency, µM (series often up to 46.2 µM), for the others: at the top dose activity change, negative = growth inhibition, actives largely listed as inhibitors; AID 686979; chicken DT40 Tdp1-/-;hTDP1 cells + 20 nM CPT, ATP luminescence, 48 h; note: potency is the fitted concentration of half-maximal effect; nearly all actives have a fitted effect of over 55% in size
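Chicken DT40 Tdp1-/- cells stably complemented with human TDP1 were seeded at 400 cells/well in medium containing 20 nM camptothecin, exposed to pin-transferred compounds, and grown at 37 °C for at least 48 hr. Viability was read as ATP luminescence.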
Starred values were filed as active, the others as inactive; ? = inconclusive; nt = no result shown; ! = a repeat was not active; [ ] = remark or other dose. Hits are enriched below; roughly 19% of the tested compounds scored in any of these assays. Unless noted, calls come from the whole dose curve; as a rule, active = well fitted curve in the direction sought with a large enough effect; inconclusive = small, poorly fitted or top-dose-only effect, or another doubt; inactive = no such curve, though single readings can be large; an effect the other way counts as inactive or inconclusive. Unless noted, % is set by controls: 0 for no effect and ±100 for the full control effect.

SMILES	TDP1 cell noCPT	HT1080NT lethal	ELG1 repair inh	HT1080 IDH1KD tx	IL1B secr inh	DT40 TDP1 CPT
O=C(Nc1cccc2ccccc12)N1Cc2ccccc2-n2nncc2C1	?	0.9%	nt	5.2%	24.9	-27.1%
COC(=O)C1=C(N)OC(C)=C(C(C)=O)C12C(=O)N(C)c1ccccc12 (centres undefined)	20.6µM*	5.7%	-0.4%	-0.2%	2.3	?
COCCCn1c(N)c(C(=O)NCc2ccco2)c2nc3ccccc3nc21	?	-0.9%	?	-8.8%	-19.4	?
C[C@]12CC[C@@H](O)CC1=CCC1C2CC[C@]2(C)C(=O)[C@H](F)CC12 (some centres undefined)	-18.6%	-7.1%	0.8%	-0.5%	5.6	-21.7%
COc1cc(C2c3cc4c(cc3C(OC(C)=O)[C@H]3COC(=O)C23)OCO4)cc(OC)c1OC (some centres undefined)	0.0326µM*	nt	nt	nt	nt	1.03µM*
c1cncc(CNCCN2CCNCC2)c1	-2.8%	-2.1%	nt	-22.7%	3.6	1.3%
CS(=O)(=O)c1ccc(C2=C(CNC(=O)c3nccs3)[C@H]3CC[C@@H](C2)N3Cc2ccco2)cc1	-17.7%	-4.2%	nt	-0.6%	5.0	-12.1%
Cc1ccc(OP2(=O)Nc3cc(C)c(C)cc3S2)cc1 (centres undefined)	?	?	nt	?	-68.8*	?
Cc1ccc(OP(=O)(NC(C)c2ccccc2)Oc2ccc(C)cc2)cc1 (centres undefined)	?	-20.4%	?	?	-15.1	?
CCOc1ccccc1CNCCc1ccc2c(c1)OCO2	?	-10.5%	-4.2%	-13.1%	-59.8*	?
O=C(CCl)c1ccc(Cl)cc1Cl	13.7µM*	nt	nt	nt	nt	21.7µM*
CC12CCC3C(CC=C4CC(O)CCC43C)C1C/C(=C\c1cccc(F)c1)C2=O (centres undefined)	14.6µM*	?	7.6%	?	3.5	?
O=C(Nc1cccc2ccccc12)c1nn(C23CC4CC(CC(C4)C2)C3)cc1Br	16.4µM*	1.5%	3.9%	2.2%	-3.5	23.1µM*
CC[C@]1(O)CC(O[C@@H]2CC(N(C)C)C(O)C(C)O2)c2c(cc3c(c2O)C(=O)c2c(O)cccc2C3=O)C1C(=O)OC (some centres undefined)	0.581µM*	nt	nt	nt	nt	0.82µM*
CCC(=O)N1N=C2C3CCN(CC3)C2C1c1ccc(C)cc1 (centres undefined)	-0.4%	12.3%	2.4%	-0.6%	15.0	-8.1%
COC(=O)C1=C(N)Oc2c(c(=O)oc3ccccc23)[C@]12C(=O)N(C)c1ccccc12	?	15.6%	1.1%	0.9%[9.24 µM]	0.0	?
Cc1ccc(OC(=O)N(C)C[C@@H]2OCc3cnnn3CCCC(=O)N([C@@H](C)CO)C[C@@H]2C)cc1	?	3.6%	nt	7.2%	-8.1	-28.3%
C[C@]12CC[C@@H]3c4ccc(O)cc4C[C@@H](CCCCCCCCCS(=O)CCCC(F)(F)C(F)(F)F)[C@H]3[C@@H]1CC[C@@H]2O (some centres undefined)	?	nt	nt	nt	nt	-40.0%
O=C1NC(=O)C(=Cc2ccc(-c3cc(Cl)ccc3[N+](=O)[O-])o2)C(=O)N1	?	-7.5%	6.1%	-4.2%	-11.8	16.4µM*
COc1ccc(CNCCc2cccc(F)c2)c2ccccc12	nt	nt	-11.0%	nt	nt	nt
CC(C)n1c(/C=C/[C@@H](O)C[C@@H](O)CC(=O)O)c(-c2ccc(F)cc2)c2ccccc21	9.2µM*	1.46µM*	nt	1.46µM*	43.3	14.6µM*
COc1ccc(NC2=NCCCS2)cc1OC	-2.3%	5.2%	21.7%	-2.0%	14.5	14.4%
O=C(CSC1c2ccccc2-c2ccccc21)N/N=C/c1ccccc1O	6.51µM*	4.47µM*	3.66µM*	?	49.7	7.31µM*
O=C1/C(=C/c2ccc([N+](=O)[O-])cc2)N2CCC1CC2	?	9.0%	29.7%	1.3%	-22.3	?
O=C(O)c1ccccc1-c1ccc(C=C2C(=O)N(c3ccccc3)C(=S)N(c3ccccc3)C2=O)o1	1.5%	1.4%	?	3.7%	-12.2	?
SMILES	TDP1 cell noCPT	HT1080NT lethal	ELG1 repair inh	HT1080 IDH1KD tx	IL1B secr inh	DT40 TDP1 CPT
COc1ccccc1CNCCc1cccc(Cl)c1	14.6µM*	-20.6%	nt	-25.4%	nt	18.4µM*
CSc1ccccc1C(=O)C1CCCN(Cc2ccccn2)C1 (centres undefined)	?	-5.3%	3.6%	16.7%	30.7	3.3%
Cc1ccccc1-n1c(CF)nc2ccc(N)cc2c1=O	-23.4%	nt	nt	nt	nt	-28.0%
CC(=O)c1cccc(-c2ccnc3c2CC(C(=O)NCCc2ccccc2)O3)c1 (centres undefined)	3.66µM*	?	nt	?	93.1	4.61µM*
Oc1ccc2c3c1O[C@H]1[C@@H](O)C=C[C@H]4[C@@H](C2)NCC[C@@]341	-15.8%[92.5 µM]	nt	nt	nt	nt	-19.3%[92.5 µM]
CN1C2CCC1/C(=C/c1ccccn1)C(=O)/C2=C\c1ccccn1	0.651µM*	1.16µM*	1.84µM*	0.82µM*	-100.8*	0.517µM*
Cc1ccc2c(c1)NP(=S)(Oc1ccccc1)N2 (centres undefined)	-13.4%	10.7%	nt	16.5%	-5.8	-10.9%
Cc1cc(OCC(=O)NC(Cc2ccc(Cl)cc2)C(=O)O)c2c3c(c(=O)oc2c1)CCCC3 (centres undefined)	-0.4%	-4.6%	0.0%	-8.5%	2.0	1.1%
CN(C)[C@@H]1C(=O)C(C(N)=O)=C(O)[C@@]2(O)C(=O)C3=C(O)c4c(O)cccc4[C@@](C)(O)C3[C@H](O)C12 (some centres undefined)	18.4µM*	-17.2%	1.5%	-0.1%	17.6	?
CCOc1ccc(C(=O)OC2CC3CCC(C2)N3C)cc1 (centres undefined)	?	0.4%	-16.8%	-1.2%	17.6	-15.2%
CN1CCCC(C(=O)c2ccc(-c3ccccc3)cc2)C1 (centres undefined)	18.4µM*	-27.2%	28.3%	-21.6%	-12.5	?
CC1/C=C/C=C/CC/C=C/C=C/C=C/C=C/C(OC2OC(C)C(O)C(N)C2O)CC2O[C@](O)(CC(O)C(O)CCC(O)CC(O)CC(O)CC(=O)OC(C)C(C)C1O)CC(O)C2C(=O)O (some centres undefined)	-9.0%	nt	nt	nt	nt	-9.1%
CC(C)(C)CC(C)(C)c1ccc(O)cc1	21.7µM*	nt	nt	nt	nt	13.7µM*
COC(=O)C1=C(c2cc3ccccc3s2)C[C@@H]2CC[C@H]1N2C	-22.8%	-0.4%	?	-10.5%	-9.2	-8.6%
COC(=O)C1=C(c2cc3ccccc3s2)C[C@@H]2CC[C@H]1N2C(=O)NCc1ccc(C(F)(F)F)cc1	18.4µM*	?	nt	?	-52.0*	?
COc1ccccc1CNCCc1ccc(F)cc1	-20.9%	-20.8%	-6.6%	-22.2%	0.0	?
COc1cccc(N2CCN(c3c4c(nc5nncn35)CCC4)CC2)c1	8.2µM*	nt	nt	nt	nt	23.1µM*

From PubChem
